Assay results from PubChem BioAssay (NCATS).
Inconclusive results are not listed. Some compounds were tested as several samples or in several runs, with calls that do not always agree. Unmarked numbers belong to inactive results. The source made the active and inactive calls. Calls follow the shape of the dose curve; as a rule, active = well fitted inhibition curve with a large enough effect; inconclusive = small, poorly fitted or top-dose-only effect; inactive = flat fitted curve, though single readings scatter.

Test system: CRL-7250
Test: Cytotoxic Profiling of Annotated Libraries Using Quantitative High-Throughput Screening (AID 1296008); also: nearly all actives have a fitted effect of over 60% in size
Settings: Five cell lines viability, CellTiter-Glo ATP luminescence, 48-72 h; max response: hits give low values
Method in brief: (§1)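 Compounds were pin-transferred onto cells and incubated 48 or 72 hr at 37 degree Celsius, 95% humidity. CellTiter-Glo was added, plates sat 10 min at room temperature, then ATP-coupled luminescence was imaged as the viability read-out.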
% is scaled to controls: 0 for no effect and ±100 for the full control effect; potency is read from the fitted curve at half-maximal effect.

Question: With `CCN(Cc1ccncc1)C(=O)C(CO)c1ccccc1` (stereo not given) as the molecule, how does the max response read?
Answer: -20.8%

Question: Which outcome does the source give for `NC(=O)c1cn(Cc2c(F)cccc2F)nn1` here?
Answer: inactive

Question: For `CCCCCN(CCCCC)C(=O)C(CCC(=O)O)NC(=O)c1ccc(Cl)c(Cl)c1` (stereo not given), which max response is on record?
Answer: -3.52%

Question: For `O=C1CC2(CCCC2)CC(=O)N1CCCCN1CCN(c2ncccn2)CC1`, which outcome is on record?
Answer: inactive

Question: With `NC(Cc1ccc(Cl)cc1)C(=O)O` (stereo not given) as the molecule, how does the max response read?
Answer: -4.47%

Question: For `CCCN(CCC)CCc1cccc2c1CC(=O)N2`, which max response is on record?
Answer: 1.13%

Question: Which outcome does the source give for `O=C(O)CN(CCOCCOCCN(CC(=O)O)CC(=O)O)CC(=O)O` here?
Answer: inactive

Question: With `CCN(CC)CCNC(=O)c1ccc(NC(C)=O)cc1` as the molecule, how does the outcome read?
Answer: inactive

Question: Which max response does the source give for `CCCN(CCC)C(=O)C(CCC(=O)O)NC(=O)c1ccccc1` (stereo not given) here?
Answer: -4.87%

Question: `O=C(O)CCCCCCCC(=O)O` was tested. Which max response did it give?
Answer: -17.5%

Question: For `Cc1ccc(/C(=C\CN2CCCC2)c2ccccn2)cc1`, which max response is on record?
Answer: 0.263%

Question: For `CC(=O)OCC1=C(C(=O)O)N2C(=O)[C@@H](NC(=O)Cc3cccs3)[C@H]2SC1`, which max response is on record?
Answer: 1.94%

Question: For `COc1cc(Cc2cnc(N)nc2N)cc(OC)c1OC`, which outcome is on record?
Answer: inactive

Question: With `CCCNC(C)C(=O)Nc1ccccc1C` (stereo not given) as the molecule, how does the max response read?
Answer: -2.89%

Question: Which max response does the source give for `CNC1(C)C2CCC(C2)C1(C)C` (stereo not given) here?
Answer: -2.13%

Question: How did the max response turn out when `Cc1scc2c1N(C(=O)CN1CCN(C)CC1)c1ccccc1NC2=O` was run?
Answer: -1.88%

Question: How did the max response turn out when `CCCOc1ccccc1-c1nc2n[nH]nc2c(=O)[nH]1` was run?
Answer: -0.525%

Question: With `CC(C)NNC(=O)c1ccncc1` as the molecule, how does the max response read?
Answer: -3.48%

Question: For `Nc1c2c(nc3ccccc13)CCCC2O` (stereo not given), which max response is on record?
Answer: -0.206%

Question: Which max response does the source give for `NC(=O)c1ncn([C@@H]2O[C@H](CO)[C@@H](O)[C@H]2O)c1O` here?
Answer: -24.9%

Question: For `Cc1nc2c([nH]1)c(=O)n(C)c(=O)n2Cc1ccco1`, which max response is on record?
Answer: 0.6%

Question: For `Cc1cc(C)c(/C=C2\C(=O)Nc3ccccc32)[nH]1`, which max response is on record?
Answer: -6.15%

Question: With `CC(=O)OC(C)C[N+](C)(C)C` (stereo not given) as the molecule, how does the max response read?
Answer: 1.65%

Question: How did the max response turn out when `CCn1cc(C(=O)O)c(=O)c2cc3c(cc21)OCO3` was run?
Answer: -16.9%

Question: With `CC(=O)Nc1nnc(S(N)(=O)=O)s1` as the molecule, how does the outcome read?
Answer: inactive

Question: With `NC(=Nc1ccccc1)Nc1ccccc1` as the molecule, how does the max response read?
Answer: -3.1%

Question: `FC(F)(F)c1ccccc1-n1ccnc1` was tested. Which outcome did it give?
Answer: inactive

Question: `CCCCOCCOCCOCc1cc2c(cc1CCC)OCO2` was tested. Which Potency did it give?
Answer: 61.8 µM (active)

Question: And the max response?
Answer: 0.375%

Question: Which max response does the source give for `CCN1CCc2nc(N)oc2CC1` here?
Answer: 2.68%

Question: Which max response does the source give for `O=C(CCNNC(=O)c1ccncc1)NCc1ccccc1` here?
Answer: 0.469%

Question: Which max response does the source give for `C[N+](C)(C)CCOC(=O)CCC(=O)OCC[N+](C)(C)C` here?
Answer: 1.65%

Question: Which max response does the source give for `CN(C)CCOC(=O)COc1ccc(Cl)cc1` here?
Answer: -13.3%

Question: With `NC/C=C/C(=O)O` as the molecule, how does the max response read?
Answer: -5.1%

Question: For `CCN(CC)CC(=O)Nc1c(C)cccc1C`, which max response is on record?
Answer: -12.2%

Question: How did the outcome turn out when `CCN1CCC[C@H]1CNC(=O)c1c(O)c(Cl)cc(Cl)c1OC` was run?
Answer: inactive

Test system: HEK293
Test: as above
Settings: Five cell lines viability, CellTiter-Glo ATP luminescence, 48-72 h; max response: hits give low values
Method in brief: as §1

Question: Which max response does the source give for `CCN(Cc1ccncc1)C(=O)C(CO)c1ccccc1` (stereo not given) here?
Answer: -10.1%

Question: `NC(=O)c1cn(Cc2c(F)cccc2F)nn1` was tested. Which max response did it give?
Answer: 4.15%

Question: `CCCCCN(CCCCC)C(=O)C(CCC(=O)O)NC(=O)c1ccc(Cl)c(Cl)c1` (stereo not given) was tested. Which max response did it give?
Answer: -9.3%

Question: How did the max response turn out when `O=C1CC2(CCCC2)CC(=O)N1CCCCN1CCN(c2ncccn2)CC1` was run?
Answer: -2.12%

Question: For `NC(Cc1ccc(Cl)cc1)C(=O)O` (stereo not given), which outcome is on record?
Answer: inactive

Question: Which outcome does the source give for `CCCN(CCC)CCc1cccc2c1CC(=O)N2` here?
Answer: inactive

Question: `O=C(O)CN(CCOCCOCCN(CC(=O)O)CC(=O)O)CC(=O)O` was tested. Which max response did it give?
Answer: 0.265%

Question: How did the max response turn out when `CCN(CC)CCNC(=O)c1ccc(NC(C)=O)cc1` was run?
Answer: 3.23%

Question: Which outcome does the source give for `CCCN(CCC)C(=O)C(CCC(=O)O)NC(=O)c1ccccc1` (stereo not given) here?
Answer: inactive

Question: For `O=C(O)CCCCCCCC(=O)O`, which max response is on record?
Answer: 3%

Question: With `Cc1ccc(/C(=C\CN2CCCC2)c2ccccn2)cc1` as the molecule, how does the max response read?
Answer: -16.2%

Question: Which max response does the source give for `CC(=O)OCC1=C(C(=O)O)N2C(=O)[C@@H](NC(=O)Cc3cccs3)[C@H]2SC1` here?
Answer: -2.75%

Question: For `COc1cc(Cc2cnc(N)nc2N)cc(OC)c1OC`, which outcome is on record?
Answer: inactive

Question: Which max response does the source give for `CCCNC(C)C(=O)Nc1ccccc1C` (stereo not given) here?
Answer: 1.1%

Question: How did the max response turn out when `CNC1(C)C2CCC(C2)C1(C)C` (stereo not given) was run?
Answer: -9.06%

Question: How did the max response turn out when `Cc1scc2c1N(C(=O)CN1CCN(C)CC1)c1ccccc1NC2=O` was run?
Answer: -0.369%

Question: For `CCCOc1ccccc1-c1nc2n[nH]nc2c(=O)[nH]1`, which max response is on record?
Answer: 2.92%

Question: With `CC(C)NNC(=O)c1ccncc1` as the molecule, how does the max response read?
Answer: -10.4%

Question: For `Nc1c2c(nc3ccccc13)CCCC2O` (stereo not given), which outcome is on record?
Answer: inactive

Question: With `NC(=O)c1ncn([C@@H]2O[C@H](CO)[C@@H](O)[C@H]2O)c1O` as the molecule, how does the max response read?
Answer: 3.19%

Question: For `Cc1nc2c([nH]1)c(=O)n(C)c(=O)n2Cc1ccco1`, which max response is on record?
Answer: 4.2%

Question: How did the outcome turn out when `Cc1cc(C)c(/C=C2\C(=O)Nc3ccccc32)[nH]1` was run?
Answer: inactive

Question: With `CC(=O)OC(C)C[N+](C)(C)C` (stereo not given) as the molecule, how does the max response read?
Answer: 3.97%

Question: `CCn1cc(C(=O)O)c(=O)c2cc3c(cc21)OCO3` was tested. Which max response did it give?
Answer: -14.3%

Question: `CC(=O)Nc1nnc(S(N)(=O)=O)s1` was tested. Which max response did it give?
Answer: 3.96%

Question: `NC(=Nc1ccccc1)Nc1ccccc1` was tested. Which outcome did it give?
Answer: inactive

Question: `FC(F)(F)c1ccccc1-n1ccnc1` was tested. Which max response did it give?
Answer: -1.59%

Question: How did the outcome turn out when `CCN1CCc2nc(N)oc2CC1` was run?
Answer: inactive

Question: Which max response does the source give for `O=C(CCNNC(=O)c1ccncc1)NCc1ccccc1` here?
Answer: -20%

Question: For `C[N+](C)(C)CCOC(=O)CCC(=O)OCC[N+](C)(C)C`, which max response is on record?
Answer: 4.43%

Question: How did the max response turn out when `CN(C)CCOC(=O)COc1ccc(Cl)cc1` was run?
Answer: 2.83%

Question: `NC/C=C/C(=O)O` was tested. Which outcome did it give?
Answer: inactive

Question: For `CCN(CC)CC(=O)Nc1c(C)cccc1C`, which max response is on record?
Answer: -14.5%

Question: Which outcome does the source give for `CCN1CCC[C@H]1CNC(=O)c1c(O)c(Cl)cc(Cl)c1OC` here?
Answer: inactive
